Compounds with a hit are over-represented: about 2.4% of the library has one in this group of screens.
D2 ag-1 – activates the human D2 dopamine receptor | 340,000 compounds, 0.53% hits | AID 485358 | activation, % at 2 µM | P14416 | HEK293 T-REx D2 cells, calcium flux agonist mode;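 active = activation over 3 SD above normal in the single-dose calcium agonist read, cut at about 30% in these data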; note: 0% is about no effect
Target sequence (P14416 whole entry, looked up): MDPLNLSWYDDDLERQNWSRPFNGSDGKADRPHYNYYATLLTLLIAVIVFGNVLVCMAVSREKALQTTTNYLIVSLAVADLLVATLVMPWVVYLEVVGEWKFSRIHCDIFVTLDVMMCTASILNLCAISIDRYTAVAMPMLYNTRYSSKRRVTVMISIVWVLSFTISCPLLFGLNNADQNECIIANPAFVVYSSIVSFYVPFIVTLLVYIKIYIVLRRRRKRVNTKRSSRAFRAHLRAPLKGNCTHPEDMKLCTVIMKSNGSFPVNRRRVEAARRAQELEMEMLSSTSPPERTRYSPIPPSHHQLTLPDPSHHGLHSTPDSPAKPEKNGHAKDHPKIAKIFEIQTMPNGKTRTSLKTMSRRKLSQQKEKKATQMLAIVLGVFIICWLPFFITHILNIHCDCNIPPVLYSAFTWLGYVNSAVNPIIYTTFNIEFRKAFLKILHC
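Agonism scored from kinetic calcium signal (1 read/sec, 180 s) following compound pin transfer, after a 10 s baseline. Cells: HEK293 Trex line expressing inducible D2 receptor coupled to calcium, dye-loaded after overnight culture at 30 C.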
D2 antag – antagonists of human D2 dopamine receptor; AID 485344; HEK293 TREx D2 cells, calcium flux, dopamine EC80; 340,000 compounds, 2% hits; inhibition, % at 10 µM; in the data active = inhibition above about 30%; inactive = below that, where a call was filed; note: 0% is about no effect
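Compounds are added to dye-loaded, induced HEK293 T-REx cells coupled to calcium release via D2; after a 3 min kinetic read an EC80 dopamine stimulus is given and fluorescence is recorded for 3 more min.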
D2 PAM-1 – positive allosteric modulators of human D2 dopamine receptor | P14416 | HEK293 T-REx D2, calcium flux, EC20 dopamine potentiation | potentiation, % at 10 µM | 340,000 compounds, 0.34% hits | AID 485347;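 active = potentiation over 3 SD above the plate norm, cut at about 30% in these data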; note: 0% is about no effect
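Tetracycline-induced Hek293 Trex D2 cells, force-coupled to calcium, loaded with no-wash calcium dye. Compound added with 180 s kinetic read for agonism, then EC20 dopamine and a further 180 s read for potentiation.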
D2 PAM-2 – positive allosteric modulators of human D2 dopamine receptor | P14416 | DiscoveRx D2 beta-arrestin cells, luminescence, 90 min; 100% = 57 uM dopamine signal | potentiation, % (test concentration not listed) | 360,000 compounds, 0.23% hits | AID 624464; in the data active = potentiation above about 50%; inconclusive = mostly about 30% to 49%
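D2 cells co-treated with compound plus 50 nM dopamine (EC20) for 90 min at 37 deg C to detect potentiation. Beta-arrestin recruitment was read as enzyme-fragment luminescence after 1 h at ambient temperature. Full response was set by 57 uM dopamine.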
D2 ag-2 – human D2 receptor agonism in beta-arrestin assay; P14416; DiscoveRx PathHunter D2 beta-arrestin, luminescence, 90 min; 100% = 57 uM dopamine signal; activation, % (concentration not given with the values); 360,000 compounds, 0.084% hits; in the data active = activation above about 40%; inconclusive = between about 15% and that limit
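Agonist mode: compounds alone added to overnight-plated D2 PathHunter cells for 90 min at 37 C, with 57 uM final dopamine (EC100) defining full response. Beta-arrestin recruitment detected by chemiluminescent reagent, read after 1 h at ambient temperature.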
* hit, by the source's call; ? = inconclusive; . = not tested or not shown.

SMILES	D2 ag-1	D2 antag	D2 PAM-1	D2 PAM-2	D2 ag-2
CC(=O)Nc1ccc(C(=O)N2CCCC2)cc1	0	1	32*	-22	-1
O=C1CN(S(=O)(=O)c2ccccc2)CC(=O)N1CCc1ccccc1	1	-15	14	-9	-4
CCOc1ccccc1N1CCN(CC(=O)Nc2ccnn2C2CCCC2)CC1	12	-3	-19	-4	15
Cc1cc2oc(=O)cc(CN3CCN(S(=O)(=O)c4ccc5c(c4)OCCO5)CC3)c2cc1C	-1	0	10	-4	-3
Nn1c(SCCOc2ccccc2)nnc1-c1cccnc1	1	33*	1	-2	-4
CC(C)(C)NCC(O)COc1ccccc1C(C)(C)C (centres undefined)	1	4	-4	-10	-2
CN1CCN(c2oc(-c3cccs3)nc2S(=O)(=O)c2ccccc2)CC1	0	-35	-25	-38	-6
COc1cc(/C=C/C(=O)OCC(=O)Nc2ccc(C)cc2[N+](=O)[O-])ccc1O	1	-28	9	-6	-4
CCOC1(OCC)C(c2ccc(Cl)cc2)C(C#N)(C#N)C1(OCC)OCC (centres undefined)	1	38*	12	-8	-3
COC(=O)C1=C(c2ccccc2)c2ccccc2S(=O)(=O)N1CC(=O)Nc1ccc(OC)cc1OC	1	.	-3	.	.
CCN1C=C(Cc2ccccc2C)C2=C(C1)C(c1ccccc1C)C(C#N)=C(N)O2 (centres undefined)	.	.	0	-34	0
Cn1cc(Cl)c(C(=O)NNC(=S)NCc2ccco2)n1	2	-23	-3	-9	3
O=C(NCc1cccc(F)c1)c1ccc(CS(=O)c2ccccc2Cl)o1 (centres undefined)	0	.	-6	.	.
Cc1coc2c1c(C)cc1oc(=O)c(CC(=O)NCC(=O)O)c(C)c12	2	8	-11	-5	2
Cc1ccc(C(=O)NC(=S)Nc2cccnc2Cl)cc1	-2	-7	40*	-16	-7
Cc1cc2oc(=O)cc(CN3CCN(S(=O)(=O)/C=C/c4ccccc4)CC3)c2cc1C	36*	-4	-17	-9	0
Cc1ccc2[nH]c3c(c2c1)CN(C)CC3	2	31*	-30	-36	-3
CCc1ccc(Cn2c(CNS(=O)(=O)c3ccc([N+](=O)[O-])cc3)nc3cccnc32)cc1	0	.	9	.	.
Cc1ccc(NC(=O)CN2C(=O)CSc3ccc(S(=O)(=O)N(C)C)cc32)c(C)c1	0	.	-1	.	.
O=C(Nc1cccc(C(F)(F)F)c1)c1cc2nc(-c3ccc4c(c3)OCO4)cc(C(F)(F)F)n2n1	0	.	-2	.	.
COc1ccccc1-c1c(C)[nH]n2c(=O)c(Cc3ccccc3)c(C)nc12	0	54*	-22	-17	0
CCOC(=O)C1=C(O)C(=O)N(c2ccc(S(N)(=O)=O)cc2)C1c1cccc([N+](=O)[O-])c1 (centres undefined)	0	22	4	2	0
O=C(CN1CCN(c2ccccn2)CC1)Nc1ccccc1C(=O)Nc1ccccc1	1	-6	9	12	2
O=C(Nc1nnc(S(=O)(=O)N2CCCC2)s1)c1ccccc1Cl	-2	35*	-4	-2	-5
Cn1nccc1C(=O)N1CCc2ccccc21	0	36*	1	-4	-5
SMILES	D2 ag-1	D2 antag	D2 PAM-1	D2 PAM-2	D2 ag-2
O=C(N/N=C/c1cccc2ccccc12)c1cc2ccccc2o1	-1	52*	-22	-21	-4
O=C(CCS(=O)(=O)c1cccc2nonc12)NC1CCCCCC1	0	-14	0	-3	-1
CC(=O)c1c(C)oc2ccc(N(C(=O)Oc3ccccc3)S(=O)(=O)c3ccc(Cl)cc3)cc12	1	.	-11	.	.
COc1ccccc1NC(=O)c1cccc(S(=O)(=O)N2CCN(Cc3ccccc3)CC2)c1	0	10	1	-67	-2
NC(=O)c1nn(CC(=O)Nc2cccc(S(=O)(=O)N3CCCC3)c2)c(=O)c2ccccc12	0	44*	-10	-3	-1
COc1ccc(Cl)cc1NC(=O)c1c(NCc2cccnc2)sc2c1CCC(C)C2 (centres undefined)	.	.	13	.	.
CCc1cccc(CC)c1-n1c(-c2cccnc2)n[nH]c1=S	0	66*	-9	-8	0
COc1ccc2c(c1O)C(=O)c1ccccc1C2=O	0	4	-6	.	.
CN1CCN(c2ccc(NS(=O)(=O)c3ccc(Cl)cc3)cn2)CC1	-1	33*	-5	-8	-2
CC(C)C(N)c1csc(NC(=O)Nc2ccc(OC(F)(F)F)cc2)n1 (centres undefined)	.	.	.	8	6
CCOC(=O)N1CCN(C(=O)CN2C(=O)COc3ccc(C)cc32)CC1	-1	37*	-6	-7	1
Cc1c(Br)c([N+](=O)[O-])nn1CC(=O)N1CCCc2ccccc21	0	11	34*	-11	-4
COc1cccc(CN2CC(C(=O)NCc3cccc(Cl)c3)CCC2=O)c1 (centres undefined)	1	-5	-9	0	4
COc1cccc(C(=O)O[C@H]2[C@H](Cc3ccccc3)NS(=O)(=O)[C@H]3C[C@@H]4C=C[C@]23O4)c1	.	.	.	-3	-3
COc1ccc(Cl)cc1C(=O)NNC(=S)NC(=O)c1ccc(F)c(F)c1	30	40*	-3	-7	-4
O=C(Nc1cccc(Cl)c1)c1ccc(NCCCN2CCOCC2)c([N+](=O)[O-])c1	-2	-10	3	-34	-2
CC(C)C(NC(=O)c1c(F)cccc1F)C(=O)NC1CC(C)(C)NC(C)(C)C1 (centres undefined)	1	-11	4	-5	1
Cc1cnc(C(=O)Nc2ccccc2-c2nnn(CC(=O)NC3CCCC3)n2)cn1	0	30*	-2	-18	2
O=C(O)CC/C(=N\Nc1ccc(S(=O)(=O)N2CCCC2)cc1[N+](=O)[O-])c1cccs1	1	-2	12	-17	-4
Cc1ccc(C)c(N2CCN(C(=O)CN3C(=S)NC(C)(C)CC3C)CC2)c1 (centres undefined)	5	41*	2	-3	2
Cc1c(C)c2c(OCC(=O)NCC(=O)NCC(=O)O)cc3c(c2oc1=O)CCC(C)(C)O3	-1	-4	30*	2	0
CCCc1nnc(NC(=O)Cc2coc3ccc(C(C)C)cc23)s1	-1	.	-24	.	.
Clc1ccc(/C=N/Nc2nnc(-c3ncc[nH]3)c3ccccc23)cc1	0	70*	-18	-17	-4
CC1CCCC(NC(=O)CC2Nc3ccccc3NC2=O)C1C (centres undefined)	0	30*	0	-5	-2
COc1ccc(Br)cc1C1Nc2ccccc2C(=O)N1NC(=O)c1ccncc1 (centres undefined)	0	2	30*	-36	-1
Cc1ccc(CNC(=O)Cn2ccn(-c3ccc(C)c(C)c3)c(=O)c2=O)cc1	0	.	-7	.	.

Assay outcomes from PubChem BioAssay.
